The full data set covers some 8,800 targets. This sample favours those with a hit. About 0.5% of all pairs of compound and target were hits. Unmarked numbers belong to inactive results.
Assays:
Test in all cases: log2 fold change, soluble protein after heating vs DMSO (PISA); higher = thermal stabilisation; K562 lysate, 10 uM; active = over 0.2 and 3.5 SD of the protein, either way, in both replicates (recomputed)
[1] = compound: CCCS(=O)(=O)Nc1ccc(F)c(C(=O)c2c[nH]c3ncc(-c4ccc(Cl)cc4)cc23)c1F [vemurafenib]
Summary of the method: (§1)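 Soluble protein was defined as the supernatant remaining after 21,000xg for 90 min, following pooling of heated aliquots and adjustment to 0.5% NP-40 at 4°C. Before that, crude K562 extract at 1 mg/mL protein in PBS pH 7.4 with 1 mM MgCl2 was treated with 10 μM compound for 30 min and heated for 3 min across 48°C-58°C. Quantification used TMTpro 16plex LC-MS/MS with channel sums equalised, and values are log-two fold changes in thermal stability relative to solvent controls from duplicates.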

[2] = compound: CCCS(=O)(=O)Nc1ccc(F)c(C(=O)c2c[nH]c3ncc(Cl)cc23)c1F
Summary of the method: as §1

[3] = compound: CCN(CCCOc1ccc2c(Nc3cc(CC(=O)Nc4cccc(F)c4)[nH]n3)ncnc2c1)CCOP(=O)(O)O [barasertib]
Summary of the method: as §1

[4] = compound: CC[C@@H]1C(=O)N(C)c2cnc(Nc3ccc(C(=O)NC4CCN(C)CC4)cc3OC)nc2N1C1CCCC1
Summary of the method: as §1

[5] = compound: CC[C@@H]1C(=O)N(C)c2cnc(Nc3ccc(C(=O)N[C@H]4CC[C@H](N5CCN(CC6CC6)CC5)CC4)cc3OC)nc2N1C(C)C [volasertib]
Summary of the method: as §1

[6] = compound: CCn1c(C(=O)N(C2CC2)C2CC2)cc2c3c(ncn3C)c(Nc3cc(C)n(C)n3)nc21
Summary of the method: as §1

[7] = compound: CCn1cc(-c2ccnc3[nH]c(-c4cccc(CN(C)C)c4)cc23)c(-c2ccc(NC(=O)N(C)C)cc2)n1
Summary of the method: as §1

[8] = compound: CN1CCC(CNc2ccc3ncc(-c4cccc(OC(F)(F)F)c4)n3n2)CC1
Summary of the method: as §1

[9] = compound: CN1CCN(CCOc2cc(OC3CCOCC3)c3c(Nc4c(Cl)ccc5c4OCO5)ncnc3c2)CC1 [saracatinib]
Summary of the method: as §1

[10] = compound: CN1CCN(c2nc(C3=C(c4c[nH]c5ccccc45)C(=O)NC3=O)c3ccccc3n2)CC1 [sotrastaurin]
Summary of the method: as §1

Chain of UniProt Q16563 (Q16563 whole entry, looked up): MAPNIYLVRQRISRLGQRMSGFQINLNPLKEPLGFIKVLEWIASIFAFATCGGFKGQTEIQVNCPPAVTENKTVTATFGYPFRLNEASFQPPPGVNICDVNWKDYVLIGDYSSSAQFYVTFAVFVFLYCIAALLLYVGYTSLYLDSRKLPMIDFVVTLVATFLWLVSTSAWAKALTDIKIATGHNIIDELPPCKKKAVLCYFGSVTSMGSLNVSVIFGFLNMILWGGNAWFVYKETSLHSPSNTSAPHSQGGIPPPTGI
Chain of UniProt Q92844 (Q92844 whole entry, looked up): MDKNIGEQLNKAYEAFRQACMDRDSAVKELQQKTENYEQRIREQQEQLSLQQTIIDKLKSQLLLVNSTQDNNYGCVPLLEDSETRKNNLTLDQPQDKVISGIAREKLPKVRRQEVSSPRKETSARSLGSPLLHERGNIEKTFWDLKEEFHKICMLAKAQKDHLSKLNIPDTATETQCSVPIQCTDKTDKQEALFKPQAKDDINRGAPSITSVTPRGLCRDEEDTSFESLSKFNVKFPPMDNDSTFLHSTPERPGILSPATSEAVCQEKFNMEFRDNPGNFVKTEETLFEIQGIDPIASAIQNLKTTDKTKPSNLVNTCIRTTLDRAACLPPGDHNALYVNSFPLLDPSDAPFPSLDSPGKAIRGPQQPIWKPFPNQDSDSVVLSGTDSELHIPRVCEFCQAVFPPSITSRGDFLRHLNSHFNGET
Chain of UniProt Q9BXP5 (Q9BXP5 whole entry, looked up): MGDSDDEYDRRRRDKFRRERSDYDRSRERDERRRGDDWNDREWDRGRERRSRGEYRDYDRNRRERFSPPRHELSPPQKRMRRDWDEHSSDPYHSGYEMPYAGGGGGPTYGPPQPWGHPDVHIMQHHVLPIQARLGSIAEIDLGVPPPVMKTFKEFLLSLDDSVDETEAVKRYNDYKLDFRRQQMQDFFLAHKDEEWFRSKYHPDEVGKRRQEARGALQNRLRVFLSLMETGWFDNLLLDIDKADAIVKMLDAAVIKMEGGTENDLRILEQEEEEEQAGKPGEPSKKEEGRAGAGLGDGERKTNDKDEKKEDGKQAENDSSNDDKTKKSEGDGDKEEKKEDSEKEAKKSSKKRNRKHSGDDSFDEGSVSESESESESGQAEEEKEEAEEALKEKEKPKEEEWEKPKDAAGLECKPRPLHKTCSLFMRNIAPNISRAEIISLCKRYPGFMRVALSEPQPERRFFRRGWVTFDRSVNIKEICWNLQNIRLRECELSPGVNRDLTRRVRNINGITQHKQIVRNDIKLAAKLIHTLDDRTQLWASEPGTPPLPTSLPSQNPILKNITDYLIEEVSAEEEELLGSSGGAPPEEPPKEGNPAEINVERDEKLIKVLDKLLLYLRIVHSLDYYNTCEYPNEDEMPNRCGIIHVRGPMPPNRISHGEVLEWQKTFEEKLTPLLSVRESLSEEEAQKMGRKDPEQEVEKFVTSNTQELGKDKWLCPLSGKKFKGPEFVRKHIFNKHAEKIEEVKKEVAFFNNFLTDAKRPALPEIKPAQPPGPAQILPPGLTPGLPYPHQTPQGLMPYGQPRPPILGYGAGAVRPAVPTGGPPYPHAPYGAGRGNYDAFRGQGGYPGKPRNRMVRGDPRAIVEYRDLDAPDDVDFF
Chain of UniProt P41440 (P41440 whole entry, looked up): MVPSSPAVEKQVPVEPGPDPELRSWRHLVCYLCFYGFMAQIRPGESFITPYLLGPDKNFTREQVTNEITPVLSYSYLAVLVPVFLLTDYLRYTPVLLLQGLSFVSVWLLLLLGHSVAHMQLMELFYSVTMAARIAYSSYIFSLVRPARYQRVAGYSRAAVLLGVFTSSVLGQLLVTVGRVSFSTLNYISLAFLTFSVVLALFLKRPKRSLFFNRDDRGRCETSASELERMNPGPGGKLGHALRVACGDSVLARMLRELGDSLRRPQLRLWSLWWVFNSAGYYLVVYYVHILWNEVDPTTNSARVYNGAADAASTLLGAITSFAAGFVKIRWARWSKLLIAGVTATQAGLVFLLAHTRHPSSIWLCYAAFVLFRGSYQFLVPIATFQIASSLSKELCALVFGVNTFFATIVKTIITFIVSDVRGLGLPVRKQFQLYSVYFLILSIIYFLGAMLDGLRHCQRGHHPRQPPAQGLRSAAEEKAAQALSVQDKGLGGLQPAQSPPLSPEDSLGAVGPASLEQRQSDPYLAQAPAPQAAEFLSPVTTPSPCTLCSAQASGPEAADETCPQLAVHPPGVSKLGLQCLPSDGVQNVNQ
Chain of UniProt Q9BXS9 (Q9BXS9 whole entry, looked up): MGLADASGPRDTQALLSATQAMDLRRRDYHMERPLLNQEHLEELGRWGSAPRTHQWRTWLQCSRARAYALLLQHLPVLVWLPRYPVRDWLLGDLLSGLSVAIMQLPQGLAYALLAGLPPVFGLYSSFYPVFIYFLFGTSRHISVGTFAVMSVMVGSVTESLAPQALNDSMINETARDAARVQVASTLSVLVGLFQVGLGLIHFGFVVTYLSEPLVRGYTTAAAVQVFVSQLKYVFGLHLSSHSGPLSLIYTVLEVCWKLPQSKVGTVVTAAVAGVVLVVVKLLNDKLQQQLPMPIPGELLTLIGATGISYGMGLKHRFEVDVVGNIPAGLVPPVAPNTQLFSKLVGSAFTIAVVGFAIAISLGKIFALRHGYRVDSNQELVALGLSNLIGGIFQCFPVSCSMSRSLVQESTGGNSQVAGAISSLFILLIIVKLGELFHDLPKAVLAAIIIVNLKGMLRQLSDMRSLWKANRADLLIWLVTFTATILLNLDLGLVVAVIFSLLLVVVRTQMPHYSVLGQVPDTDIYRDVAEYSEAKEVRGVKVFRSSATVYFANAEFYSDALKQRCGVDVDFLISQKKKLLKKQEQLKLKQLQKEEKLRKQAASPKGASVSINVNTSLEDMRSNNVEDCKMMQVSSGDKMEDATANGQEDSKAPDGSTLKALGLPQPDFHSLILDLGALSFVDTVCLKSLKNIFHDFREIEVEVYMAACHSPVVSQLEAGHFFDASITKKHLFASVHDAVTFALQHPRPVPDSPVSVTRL
Chain of UniProt Q8NDV3 (Q8NDV3 whole entry, looked up): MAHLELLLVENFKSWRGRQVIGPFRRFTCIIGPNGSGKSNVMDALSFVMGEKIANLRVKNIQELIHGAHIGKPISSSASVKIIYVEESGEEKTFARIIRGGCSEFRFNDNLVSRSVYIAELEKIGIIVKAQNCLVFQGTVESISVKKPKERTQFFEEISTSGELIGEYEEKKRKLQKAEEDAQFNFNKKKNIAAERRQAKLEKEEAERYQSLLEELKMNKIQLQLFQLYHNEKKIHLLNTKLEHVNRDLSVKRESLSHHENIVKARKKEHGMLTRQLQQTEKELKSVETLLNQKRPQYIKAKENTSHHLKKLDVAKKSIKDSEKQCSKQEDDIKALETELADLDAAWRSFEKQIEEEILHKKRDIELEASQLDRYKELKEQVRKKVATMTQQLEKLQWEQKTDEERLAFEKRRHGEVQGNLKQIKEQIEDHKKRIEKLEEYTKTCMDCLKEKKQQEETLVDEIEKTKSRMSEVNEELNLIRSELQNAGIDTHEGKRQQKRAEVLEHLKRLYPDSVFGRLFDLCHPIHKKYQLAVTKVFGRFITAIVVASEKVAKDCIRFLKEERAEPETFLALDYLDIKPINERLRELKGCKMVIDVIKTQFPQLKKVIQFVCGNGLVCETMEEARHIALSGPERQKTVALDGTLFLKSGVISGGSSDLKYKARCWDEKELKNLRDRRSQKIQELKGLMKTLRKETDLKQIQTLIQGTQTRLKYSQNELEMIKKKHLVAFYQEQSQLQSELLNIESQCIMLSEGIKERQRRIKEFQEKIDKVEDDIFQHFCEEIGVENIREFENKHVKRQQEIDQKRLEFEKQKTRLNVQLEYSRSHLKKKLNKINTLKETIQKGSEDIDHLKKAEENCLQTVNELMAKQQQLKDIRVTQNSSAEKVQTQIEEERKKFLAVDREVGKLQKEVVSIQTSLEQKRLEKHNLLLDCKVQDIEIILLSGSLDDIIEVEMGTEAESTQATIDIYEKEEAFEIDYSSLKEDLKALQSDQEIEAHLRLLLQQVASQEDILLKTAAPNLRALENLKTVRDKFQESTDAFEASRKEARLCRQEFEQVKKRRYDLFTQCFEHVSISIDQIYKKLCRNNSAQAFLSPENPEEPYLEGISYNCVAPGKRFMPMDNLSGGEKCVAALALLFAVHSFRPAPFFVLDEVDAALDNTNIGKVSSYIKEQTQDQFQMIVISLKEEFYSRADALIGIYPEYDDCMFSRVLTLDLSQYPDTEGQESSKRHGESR
Chain of UniProt Q15633 (Q15633 whole entry, looked up): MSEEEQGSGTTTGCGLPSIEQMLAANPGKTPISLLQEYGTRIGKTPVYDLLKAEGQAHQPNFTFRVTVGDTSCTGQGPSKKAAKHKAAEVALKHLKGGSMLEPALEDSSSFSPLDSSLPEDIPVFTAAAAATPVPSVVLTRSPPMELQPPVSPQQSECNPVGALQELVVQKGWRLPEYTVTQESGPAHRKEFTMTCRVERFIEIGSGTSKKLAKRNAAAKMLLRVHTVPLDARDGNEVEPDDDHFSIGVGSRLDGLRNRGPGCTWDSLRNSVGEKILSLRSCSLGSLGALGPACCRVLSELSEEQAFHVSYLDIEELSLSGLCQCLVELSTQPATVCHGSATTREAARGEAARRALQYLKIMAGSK
Chain of UniProt Q9H2H9 (Q9H2H9 whole entry, looked up): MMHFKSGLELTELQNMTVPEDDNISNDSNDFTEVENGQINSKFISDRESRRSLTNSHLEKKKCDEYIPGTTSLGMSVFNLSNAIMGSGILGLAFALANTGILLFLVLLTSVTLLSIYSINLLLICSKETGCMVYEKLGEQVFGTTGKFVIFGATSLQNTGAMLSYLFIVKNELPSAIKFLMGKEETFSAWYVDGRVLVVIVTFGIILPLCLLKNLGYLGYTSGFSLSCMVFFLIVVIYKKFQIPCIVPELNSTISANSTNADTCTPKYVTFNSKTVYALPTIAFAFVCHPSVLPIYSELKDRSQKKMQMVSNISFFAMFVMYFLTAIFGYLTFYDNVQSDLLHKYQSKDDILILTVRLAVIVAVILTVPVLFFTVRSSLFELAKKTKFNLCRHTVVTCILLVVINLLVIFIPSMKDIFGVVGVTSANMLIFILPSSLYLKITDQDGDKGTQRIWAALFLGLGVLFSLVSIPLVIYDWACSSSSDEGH

Target	log2 fold change [1]	log2 fold change [2]	log2 fold change [3]	log2 fold change [4]	log2 fold change [5]	log2 fold change [6]	log2 fold change [7]	log2 fold change [8]	log2 fold change [9]	log2 fold change [10]
SLC26A6 (UniProt Q9BXS9)	0.106	0.086	0.421 (active)	0.055	0.008	0.017	-0.095	0.036	-0.126	0.005
SRSF9 (UniProt Q13242)	-0.104	0.009	0.049	-0.05	-0.029	0.03	-0.006	-0.029	-0.021	-0.064
SH3GL3 isoform 3 (UniProt Q99963)	0.08	0.012	0.063	-0.032	-0.049	-0.051	-0.761 (active)	0.33	-0.008	0.035
TAF1B (UniProt Q53T94)	0.397	-0.217	0.11	-0.212	-0.057	-0.039	-0.12	0.166	0.045	0.055
SKA3 (UniProt Q8IX90)	0.047	0.011	-0.062	0.016	0.007	-0.018	-0.027	0.023	0.017	0.028
SMAP2 (UniProt Q8WU79)	-0.043	0.011	0.013	0.047	-0.02	0.012	0.043	-0.001	0.044	-0.027
SLC20A1 (UniProt Q8WUM9)	0.099	-0.004	0.009	0.416 (active)	-0.028	-0.061	0.153	-0.013	0.063	-0.006
TANK (UniProt Q92844)	0.023	0.004	0.007	-0.026	-0.02	0.004	0.18	-0.054	0.01	0
SNCA (UniProt P37840)	0.042	-0.039	-0.027	0.08	0.072	-0.022	-0.109	0.287	-0.035	0.068
SLC22A18 (UniProt Q96BI1)	0.026	0.046	-0.059	0.044	0.08		0.026	-0.032		0.073
SLC38A1 (UniProt Q9H2H9)	0.03	-0.007	0	0.035	0.066	0.008	-0.269 (active)	0.102	-0.002	0.024
SLC19A1 (UniProt P41440)	0.028	-0.005	0.059	0.014	0.047	-0.036	-0.203	0.165	0.019	0.025
SOX5 (UniProt P35711)	0.141	0.175	0.048	0.176	-0.034	0.049	-0.043	-0.043	0.076	-0.131
SMC1B isoform 3 (UniProt Q8NDV3)	0.149	0.002	0.003	-0.073	0.024	-0.071			0.055	-0.02
STIM1 (UniProt Q13586)	0.003	0.012	0.036	-0.076	0.006	0.048	0.259	-0.205	0.003	-0.01
SMYD3 (UniProt Q9H7B4)	0.036	0.013	0.017	-0.137	-0.051	-0.02			0.045	-0.005

Target	log2 fold change [1]	log2 fold change [2]	log2 fold change [3]	log2 fold change [4]	log2 fold change [5]	log2 fold change [6]	log2 fold change [7]	log2 fold change [8]	log2 fold change [9]	log2 fold change [10]
SORBS3 (UniProt O60504)	-0.092	0.067	-0.032	0.034	-0.129	-0.05	-0.025	0.004	0.052	-0.011
SRRT (UniProt Q9BXP5)	0.012	0.012	-0.008	-0.039	-0.08	0.042	0.061	-0.1	-0.016	0.02
SLC27A4 (UniProt Q6P1M0)	-0.042	0.127	-0.015	-0.028	-0.106	0	-0.066	-0.008	-0.023	0.083
SQLE (UniProt Q14534)	0.036	-0.01	0.103	0.051	0.073	-0.063	-0.06	-0.02	0.077	0.065
TARBP2 (UniProt Q15633)	-0.035	0.092	0.093	-0.145	-0.034	-0.016	-0.02	-0.093	0.035	-0.006
SMARCA4 (UniProt P51532)	0.011	0.006	0.038	-0.058	-0.024	0.02	-0.044	-0.024	0.011	0.034
TAF9 (UniProt Q16594)	-0.028	-0.092	-0.001	-0.031	0.063	0.002	0.238 (active)	-0.006	0.056	-0.001
SNUPN (UniProt O95149)	-0.008	0.007	0.06	-0.082	0.04	0.051	-0.024	-0.036		0.028
SLC39A11 (UniProt Q8N1S5)	-0.082	0.073	-0.126	0.067	0.011	0.028	-0.043	0.147	-0.108	-0.009
SH3BP5L (UniProt Q7L8J4)	0.078	0.02	-0.029	0.011	0.013	-0.011	-0.014	0.072	0.05	0
SFR1 isoform 2 (UniProt Q86XK3)	-0.031	-0.037	0.024	0.028	0.022	0.013	-0.087	-0.119	-0.04	0.085
SPPL2A (UniProt Q8TCT8)	0.312	0.023	0.077	-0.016	0.011	-0.062	-0.196	0.202		-0.029
SKA1 (UniProt Q96BD8)	-0.004	-0.01	-0.017	-0.234 (active)	-0.121	0.003	-0.167	0.021	0.071	0.066
STMN3 (UniProt Q9NZ72)	-0.123	-0.006	0.098	0.096	0.002	-0.066			0.053	0.009
SH3BP2 isoform 4 (UniProt P78314)	0.087	-0.017	-0.075		-0.052	0.029	-0.04	0.089	0.006	0.02
SYPL1 (UniProt Q16563)	-0.006	-0.019	0.076	0.004	0.032	-0.011	-0.418 (active)	0.194	0.01	0.023

Source: the supplement of paper PMC10849652
